Screens (PubChem)
The full list was thinned out, with hits kept by preference.
Pf Dd2 inh: qHTS Primary assay for Inhibitors of Plasmodium falciparum Dd2 growth in vitro; P. falciparum Dd2 growth, SYBR Green, 72 h; actives 4.3% (n = 120,000); Potency, µM (top dose mostly 28.9 µM), actives largely listed as inhibitors; active = well fitted inhibition curve with a large enough effect; also: nearly all actives have a fitted effect of over 65% in size
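Readout: SYBR Green fluorescence, 485 nm excitation, 535 nm emission, after ~16 h lysis at 37C. Before that, Dd2-infected red cells (2.5% hematocrit) grew 72 h with compound, 29 uM top final concentration.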
Of the large screens only hits and unclear results are named; the others gave an inactive call.

Cc1ccsc1C(=O)NCCC1CCN(C(=O)Nc2ccccc2)CC1	none
COCC(=O)N[C@H]1C[C@H]2C(=O)Nc3ccc(/C=C/c4ccccc4)cc3C(=O)N2C1	none
CN(C)Cc1cc(C[C@@H]2C[C@H](NCc3ccc(F)cc3)C2(C)C)no1	Pf Dd2 inh 3.16µM
Cc1ccc(C2C=C(c3ccc(F)cc3)Nc3nc(CCCO)nn32)cc1 (stereo unspecified)	Pf Dd2 inh 8.9µM
Cc1nn2c(c1-c1ccccc1-c1ccccc1)N(Cc1cccc(O)c1)CCC2	Pf Dd2 inh 0.794µM
C[S+](=O)([O-])N1CCn2c(nn(-c3ccncc3)c2=O)C1	none
COCC(=O)N[C@@H]1C=C[C@@H](c2c(C)nn(-c3ccc(C(C)(C)C)cc3)c2C)C1	none
Cc1cccc(CN2C[C@@H](F)[C@@H](OCc3nc4ccccc4n3C)C2)n1	none
COc1ccc(NC(=O)c2ccc(-c3cccc(Cl)c3C)o2)cc1	none
Cc1cnccc1N1CCCN(C(=O)C2CC3(CCNCC3)CN2)CC1 (stereo unspecified)	none
Cc1ccc(C2Cn3nnc(-c4noc(C5CCCCC5)n4)c3CO2)cc1 (stereo unspecified)	none
CN(C)Cc1nc(C(=O)N2CCn3nc(CCC(=O)O)cc3C2)cs1	none
Cc1cccc(N2C(=O)N(Cc3cc(=O)n4ccccc4n3)c3ccccc3S2(=O)=O)c1	none
COc1ccccc1NC(=O)CSC1=Nc2ccccc2C2=NC(CC(=O)NCc3ccccc3)C(=O)N12 (stereo unspecified)	none
O=C1NCCCCCCN(Cc2cccc(OC(F)(F)F)c2)[C@H]2CCC[C@@H]12	Pf Dd2 inh 7.1µM
CCC(C)NC(=O)CCSc1nc(-c2ccc(OC)cc2)cc(C(F)(F)F)n1 (stereo unspecified)	Pf Dd2 inh 11.2µM
COc1ccc(C)cc1NC(=O)CN1C(=O)NC2(CCS(=O)(=O)CC2)C1=O	none
OCC1CN(Cc2cnc[nH]2)CCC12CCN(CCCn1cccn1)CC2 (stereo unspecified)	none
Cc1cc2c(-c3cccc(S(C)(=O)=O)c3)nc(-c3c(C)noc3C)cc2[nH]1	none
COc1ccc(NC(=O)N2CCCC(Cc3nncn3C)C2)cc1 (stereo unspecified)	none
COc1ccc(CC(=O)N2CCC(Nc3nccnc3OC)CC2)cc1	none
O=C([C@@H]1Cc2nc[nH]c2CN1Cc1ccc(Cl)cc1)N1CCOCC1	none
CCc1ccccc1OCC(=O)c1ccc2c(c1)N(CC(=O)NCCCOC)C(=O)CO2	none
COc1cc(C2C(C(=O)Nc3ccc(Cl)cc3)=C(C)Nc3nc(SC)nn32)cc(OC)c1OC (stereo unspecified)	none
O=C1CCN(C(=O)CC(c2ccccc2)c2ccc3c(c2)OCO3)CCN1 (stereo unspecified)	none
CN1CCC(OC2CCN(C(=O)C3CC3)CC2)CC1	none
CN[C@@H](CC(C)C)C(=O)N[C@H]1C[C@@](O)(C(=O)N[C@H]2CCCNC2=O)C[C@@H](O)[C@@H]1O	none
O=[S+]1([O-])NCC2(CCN(Cc3ccc(OC(F)(F)F)cc3)CC2)Nc2ccccc21	none
CC1CCCN(C(=O)Cn2ccn3nc(-c4ccccc4)c(CO)c3c2=O)C1 (stereo unspecified)	none
COc1ccc2c(c1)OCC(CNC(=O)c1csc(C(C)=O)c1)C2 (stereo unspecified)	none
CCN(CC)CCNC(=O)c1cn(CC)c2ccc(S(=O)(=O)N3CCc4ccccc4C3)cc2c1=O	none
Cc1cc(C)n(CC(=O)N[C@@H]2CN(c3ncccn3)C[C@H]2CN(C)C)n1	none
OC(c1ccc2c(c1)CCO2)c1nc(Nc2cccc(C(F)(F)F)c2)n[nH]1 (stereo unspecified)	none
CC(=O)Nc1ccccc1-c1nc2ccccc2n(C(C)C(=O)c2ccc(C)c(C)c2)c1=O (stereo unspecified)	none
CCOc1ccc(-c2cc(OC(=O)c3ccc(OC)cc3)c3c(C)oc(C)c3c(=O)c2)cc1	Pf Dd2 inh 10µM
CCOC(=O)c1c(C)oc2nc(C)nc(N3CCN(c4ccc(C)cc4C)CC3)c12	none
CN1C(=O)C(CC(=O)N2CCCCC2)Sc2ncccc21 (stereo unspecified)	none
Cc1ccc(C)c(Nc2nnc(-c3ccc(C)c(S(=O)(=O)N4CCN(C)CC4)c3)c3ccccc23)c1	none
CCCN1CCN(C(=O)c2ccnc(C(C)C)n2)[C@H]2CS(=O)(=O)C[C@H]21	none
O=C(Nc1ccc(F)cc1)N1CC2CC(C1)[C@H]1CCCC(=O)N1C2 (stereo partly specified)	none
OC(COc1cccc(CN2CCC(c3ncon3)CC2)c1)CN1CCOCC1 (stereo unspecified)	none
CCc1ncc(C(=O)N(C)C2CCN(Cc3ccccc3)C2)cn1 (stereo unspecified)	none
CCOc1ccc(/C=C/c2nc3ccccc3n2S(=O)(=O)c2cccc(Cl)c2)cc1	Pf Dd2 inh 3.5µM
O=C(CCC1N=C2c3ccccc3N=C(SCc3ccc(Cl)cc3)N2C1=O)NCc1cccs1 (stereo unspecified)	none
COc1cccc(CC(=O)N2CCC3(CC2)OC(=O)N(Cc2csc(C)n2)C3(C)c2ccccc2)c1 (stereo unspecified)	Pf Dd2 inh 4µM
COCC1CN(C(=O)Cc2c[nH]c3ccccc23)CC12CCOCC2 (stereo unspecified)	none
Cc1ccc(NC(=O)N(Cc2ccc3c(c2)OCO3)C2CCN(Cc3ccccc3)CC2)cc1C	none
CCN(C(=O)Cn1cccc1-c1nc(-c2ccc(OC)c(F)c2)no1)c1ccccc1	none
O=C(NC[C@H]1Cn2c(-c3ccc4c(c3)OCCO4)cnc2CO1)C1CC1	none
Cn1ncc(N2CCC(C(=O)N3CCc4ccccc4C3)C2)cc1=O (stereo unspecified)	none
CC(=O)N1CCC(N[C@H]2C[C@@H](Cc3cc(CCO)on3)C2(C)C)CC1	none
CCCC(=O)NC1CCN(C(=O)N2CC3CC(C2)[C@H]2CCCC(=O)N2C3)CC1 (stereo partly specified)	none
CC(=O)N1CCN(C[C@@H]2C=C(C)[C@H](Cc3nnc(-c4cncn4C)o3)C[C@H]2C(C)C)CC1	none
O=C(Nc1ccc(F)cc1F)C1CCCN1S(=O)(=O)c1cccc2nsnc12 (stereo unspecified)	none
CC(=O)N1CCN(C[C@@H]2C=C(C)[C@H](Cc3nnc(-c4ccncc4)o3)C[C@H]2C(C)C)CC1	Pf Dd2 inh 11.2µM
O=C(NC1CCc2nnc(C3CC3)n2CC1)c1ccsc1 (stereo unspecified)	none
COCCN1C(=O)CO[C@H]2CN(c3nccc(OC)n3)C[C@H]21	none
Fc1ccc2nc(CO[C@H]3CN(Cc4ccccc4)C[C@H]3F)[nH]c2c1	Pf Dd2 inh 13µM
CCCn1cc(CN2CCC(CO)(Cc3ccccc3Cl)CC2)c(C)n1	none
O=C(Cc1c[nH]c2ncc(-c3cn[nH]c3)cc12)NCc1cccnc1	Pf Dd2 inh 11µM
Cc1cccnc1NCCNC(=O)c1ccc(S(N)(=O)=O)cc1	none
COCCN1C(=O)c2ccccc2C(C(=O)NCc2ccccc2F)C12CCCCC2 (stereo unspecified)	none
Cc1ccc(-n2nc3n(c2=O)CCN(C(=O)c2ccc(F)cc2)C3)cc1	none
CCn1ccnc1CN1CCCC(C(=O)Nc2ccccc2-c2ccc(OC)cc2)C1 (stereo unspecified)	none
CC1=C[C@@H](CNC(=O)CCC(=O)O)[C@H](C(C)C)C[C@H]1CC(=O)NCc1ccccn1	none
